Data: PubChem BioAssay (NCI)
The panel holds about 83,000 compounds, 20% with a hit somewhere; the sample as a whole holds those more often.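 Compound tested at a single concentration for 48 hours in 96-well plates; a percent growth value below 10 was scored as active.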 Values without a mark were called inactive. Calls of active or inactive are those of the source.

Experiments:
Assay in all cases: NCI-60 one-dose screen, 48 h (100 = growth as untreated, 0 = no growth, -100 = all killed)
Conditions in all cases: 10 µM unless noted
T-47D breast = tested on: T-47D breast
BT-549 breast = tested on: BT-549 breast
MDA-MB-435 melanoma = tested on: MDA-MB-435 melanoma
SW-620 colon = tested on: SW-620 colon
MCF7 breast = tested on: MCF7 breast
HCT-116 colon = tested on: HCT-116 colon
HCC-2998 colon = tested on: HCC-2998 colon
KM12 colon = tested on: KM12 colon

SMILES | growth (T-47D breast) | growth (BT-549 breast) | growth (MDA-MB-435 melanoma) | growth (SW-620 colon) | growth (MCF7 breast) | growth (HCT-116 colon) | growth (HCC-2998 colon) | growth (KM12 colon)
C=C=COc1cccc(/C(N)=N/C(N)=N/c2nc3ccccc3s2)c1 | 63.1% | 56% | 77.8% | 94.9% | 93.1% | 25.1% | 102% | 71.1%
C=C(C)[C@@H]1CC[C@]2(C(=O)NCCCCCN(CCC#N)CCC#N)CC[C@]3(C)[C@H](CC[C@@H]4[C@@]5(C)CCC(=O)C(C)(C)[C@@H]5CC[C@]43C)[C@@H]12 | 106% | 92.9% | 99.7% | 97.4% | 86.2% | 95.5% | 110% | 101%
COC(=O)/C=C/c1c(C2(C)NC(=O)c3ccccc3N2)c(=O)oc2ccc(Cl)cc12 (configuration not stated) | 91.6% | 87.4% | 102% | 96.3% | 86.9% | 88.6% | 102% | 93.4%
COc1ccc2c(c1)Oc1nc(N)c(C#N)c(N)c1C2Sc1ccc(C)cc1 (configuration not stated) | -31.6% (active) | 68.4% | -8.09% (active) | -49.5% (active) | -77.7% (active) | -69.1% (active) | -64.2% (active) | 52.5%
CCn1c(SCC(=O)Nc2cccc(C(=O)/C=C/c3ccccc3Cl)c2)nc2ccccc2c1=O | 81.3% | 105% | 98.6% | 72.8% | 17.1% | -26.3% (active) | 91% | 85.3%
C=CCOc1cccc(/C=C2\SC(=S)N(C3CC(=O)N(c4ccc(Br)cc4)C3=O)C2=O)c1 (configuration not stated) | 95.9% | 109% | 109% | 108% | 90.7% | 100% | 115% | 97.6%
CC1=NC2=NC(=O)/C(=C3/N=C(C)C=C(c4ccccc4)N3N)NN2C(c2ccccc2)=C1 | 102% | 111% | 108% | 108% | 93.6% | 102% | 110% | 98.4%
COc1cc2nc(Cl)nc(Nc3cccc(C4=Nc5c(N)nc(N)nc5NC(c5ccc(F)cc5)C4)c3)c2cc1OC (configuration not stated) | 63.7% | 78.1% | 77.2% | 12.7% | -5.06% (active) | -41.7% (active) | 22.9% | 34.1%
Nc1ncc(-c2ccc3ncnc(Nc4cccc(Cl)c4F)c3c2)cn1 | 23.8% | 61.3% | 80.4% | 91.1% | 38.2% | 96.4% | 56.5% | 89.6%
COc1c(N2CC3CCCNC3C2)c(F)cc2c(=O)c(C(=O)N/N=C/c3ccc(Br)cc3)cn(C3CC3)c12 (configuration not stated) | 84.3% | 114% | 84.7% | 89.6% | 52.4% | 50.5% | 92.2% | 97.3%
COc1ccc(/C=C/C(=O)c2cc(S(N)(=O)=O)c(OC)cc2OC)cc1 | 50.3% | 82.8% | 53.3% | 46.6% | 44.3% | 65.1% | 83.2% | 40.9%
COc1cc2oc(-c3cccc(N)c3)cc(=O)c2c(OC)c1OC | 97.8% | 116% | 103% | 112% | 96.3% | 111% | 110% | 103%
CNc1ncc2cc(-c3ccc(-c4ncccc4F)cc3Cl)c(=O)n(CC3OCC(N)CO3)c2n1 (configuration not stated) | 72.5% | 82.1% | 105% | 99.1% | 101% | 80.2% | 100% | 95.7%
COc1ccc(CCN2C(=O)CSC2=S)cc1 | 50.7% | 112% | 77.6% | 61.3% | 24.2% | 84.6% | 110% | 6.12% (active)
COc1cc(OC)cc(C(=O)Nc2cccc(C#Cc3cccc4[nH]nc(N)c34)c2)c1 | 31.2% | 33.7% | -38.1% (active) | 15.9% | 26.2% | 13% | 43.3% | 12%
Cc1occc1-c1nc2s/c(=C/c3ccc(-c4cc(C(F)(F)F)ccc4Cl)o3)c(=O)n2n1 | 92.7% | 108% | 101% | 101% | 90% | 102% | 106% | 99.9%
COc1ccccc1-n1cc(C#N)c(N)c1C(=O)c1ccc(Cl)cc1 | 88.3% | 92.7% | -16.7% (active) | 40.8% | 32.3% | 63.5% | 68.2% | 58.2%
CC1(C)[C@@H](O)CC[C@]2(C)[C@H]3CC[C@@H]4[C@H]5[C@H](C(=O)/C=C\c6ccccn6)CC[C@]5(O)CC[C@@]4(C)[C@]3(C)CC[C@@H]12 | 59% | 36% | 27.4% | 18.5% | 31.8% | 2.84% (active) | 52% | 30.7%
COc1ccc(-c2nc(C(Cl)Cl)nc3cc(-c4ccccc4)nn23)cc1 | 45.8% | 38.4% | -30.3% (active) | -23.9% (active) | 29.3% | 1.5% (active) | -37.8% (active) | -2.28% (active)
c1n[nH]cc1-c1nc2ccc3[nH]ncc3c2c2c1CCCC2 | 15.7% | -18.9% (active) | 1.93% (active) | 6.24% (active) | 3.93% (active) | -3.08% (active) | 33.5% | 5.28% (active)
COc1ccc(-c2nn(-c3ccc(S(C)(=O)=O)cc3)cc2/C=N/O)cc1 | 106% | 112% | 109% | 104% | 106% | 107% | 115% | 104%
O=C(NNc1nc2cc(F)ccc2n2c(CN3CCCC3)ccc12)c1cnccn1 | 15.4% | 24.1% | 34.4% | 22.3% | 4.57% (active) | 11.1% | 35.7% | 20.3%
O=C(Nc1cccc(C(F)(F)F)c1)c1cc(-c2ccc(F)cc2F)ccc1O | 2.56% (active) | 1.83% (active) | 4.23% (active) | 10.8% | 2.4% (active) | 3.8% (active) | 15.2% | 3.77% (active)
CS(=O)(=O)Nc1cc(-c2ccc3ncc(C#N)c(NCc4ccccc4F)c3c2)cnc1Cl | 3.78% (active) | -8.8% (active) | 6.84% (active) | 8.38% (active) | 4.76% (active) | 4.1% (active) | -1.68% (active) | 11.5%
Nc1nc(-c2cccc([N+](=O)[O-])c2)c(N=Nc2ccccc2)s1 | 40.5% | 73.2% | 64.9% | 64.9% | 51.9% | 54.8% | 71.6% | 44%
CNC1CCc2c(sc(NC(=O)c3ccc(C(C)(C)C)cc3)c2C(N)=O)C1 (configuration not stated) | 53.6% | 74.7% | 45.2% | -53.5% (active) | -34.2% (active) | 3.12% (active) | 28.6% | 10%
C#C[C@]1(O)CC[C@H]2[C@@H]3CC=C4c5sc(-c6ccc(C)cc6)nc5CC[C@]4(C)[C@H]3CC[C@@]21C | 50.4% | 47.8% | -46.4% (active) | -37.5% (active) | 1.73% (active) | 29.4% | 62.6% | 12.7%
C=CCn1c(SCC(=O)Nc2ccc(C(=O)/C=C/c3ccc(C)cc3)cc2)nnc1-c1c[nH]c2ccccc12 | 70% | 107% | 96.7% | 96.9% | 20.2% | -2.08% (active) | 102% | 96.6%
CCN(CC)c1ccc2c(c1)Oc1nc(N)c(C#N)c(N)c1C2Sc1ccc(F)cc1 (configuration not stated) | -35% (active) | 56.1% | -17.5% (active) | -80.2% (active) | -85.5% (active) | -81.4% (active) | -90.9% (active) | -74.1% (active)
